Ba/F3 V617F tox = reduced viability of JAK2V617F-dependent Ba/F3 cells, primary screen, JAK2V617F inhibitor project, cell-based, Ba/F3 EpoR-JAK2V617F, luminescence; AID 1446, 2008; 220,000 tested, 1.1% active; inhibition, % at 5.6 µM; ATP luminescence;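 active = inhibition above the campaign mean plus 3 SD over all tested compounds, cut at about 24% in these data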;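 note: cytokine-independent growth of Ba/F3 cells driven by EpoR plus mutant JAK2; 0% = DMSO-treated cells and 100% = JAK inhibitor I control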
IEC-6 tox = cytotoxicity in IEC-6 intestinal epithelial cells, primary screen, cytotoxicity control for KLF5 inhibitor project, cell-based, luminescence | AID 1825, 2009 | IEC-6 cytotoxicity, luminescence viability | inhibition, % at 5 µM | 290,000 tested, 0.78% active; in the data active = inhibition above about 22%;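 note: 0% = plate median of test compound wells and 100% = cytotoxic reference compound wells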
KLF5 inhibitor = KLF5 expression inhibitors, primary screen, DLD-1 cells, luminescence; inhibition, % at 5 µM; AID 1700, 2009; DLD-1 KLF5 promoter-luciferase reporter; 290,000 tested, 0.23% active;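 active = inhibition above a per-plate limit of that plate's mean compound inhibition plus 3 SD, cut at about 60% in these data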;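 note: 0% = DMSO wells and 100% = LY294002 at 200 µM; higher means less KLF5 promoter-driven luciferase light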
APP transl inh = inhibitors of APP translation via 5'UTR reporter, primary screen, APP 5'UTR luciferase, SH-SY5Y cells. inhibition, % at 2 µM. SH-SY5Y APP 5'UTR-luciferase reporter, luminescence. 190,000 tested, 0.82% active;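 active = inhibition above a set limit, derived from the sample mean plus 3 SD, cut at about 45% in these data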
BaF3 tox = parental Ba/F3 cell viability inhibition, counter-screen for JAK2V617F inhibitor project, murine pro-B, CellTiter-Glo luminescence; CellTiter-Glo ATP luminescence; inhibition, % at 5.6 µM; 220,000 tested, 1.1% active; AID 1486, 2009;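 active = inhibition above a per-campaign cutoff, the mean inhibition of all tested compounds plus 3 SD, cut at about 27% in these data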;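 note: 0% = DMSO wells and 100% = JAK Inhibitor I control wells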
Starred values were filed as active, the others as inactive; nt = no result shown. Shown are actives, neighbours in structure and some others; about 1.9% of the full set was active somewhere.

SMILES	Ba/F3 V617F tox	IEC-6 tox	KLF5 inhibitor	APP transl inh	BaF3 tox
Cc1ccc(CSCC(=O)NCc2cccnc2)cc1	2	-2	34	9	10
O=C(C1CCCO1)N1CCN(C(=S)Nc2ccccc2)CC1 (stereo not given)	-6	8	-8	8	1
COc1ccc(OC)c(CCNC(=O)CCCC(=O)n2ncc3cc(C)ccc32)c1	nt	0	-23	nt	nt
CC1(C)NC(=O)N(CCCCOc2ccc(Cl)cc2C=O)C1=O	71*	10	-1	10	76*
CC1Cc2ccccc2N1c1ncnc(N)c1[N+](=O)[O-] (stereo not given)	-4	-1	30	48*	-7
O=C(Nc1nc2ccccc2[nH]1)c1ccc(F)cc1	4	6	-15	-107	8
CC[n+]1c(/C=C2\C=C(C)CC(C)(C)C2)sc2ccccc21	56*	-1	-36	11	60*
CC1(C)CC(NC(=O)c2ccc(-c3ccc([N+](=O)[O-])cc3)o2)CC(C)(C)N1	nt	0	1	nt	nt
Cc1cs/c(=N/C(=S)Nc2ccccc2)n1C	0	0	-103	-133	5
Cc1nc2sc(-c3ccccc3)cc2c(=O)[nH]1	4	6	15	-157	7
Oc1c(CN2CCOCC2)cc(COCc2ccccc2)c2cccnc12	2	-3	0	92*	1
COc1ccc(C(=O)/C=C/C(=O)N(Cc2ccccc2OC)C(C(=O)NC2CCCCC2)c2ccncc2)c(O)c1 (stereo not given)	-1	1	-13	-4	6
Cc1ccc(-c2cc(C(=O)NN=C3CCCC3)c3ccccc3n2)cc1	0	-1	-6	-10	-2
Cc1ccccc1Nc1nc(-c2cccnc2)nc2ccccc12	-8	-1	-5	-13	1
O=C(NCCCCCCNC(=O)N1CCCCCC1)N1CCCCCC1	50*	14	-20	-7	55*
N#CC1=C(N)OC2=C(CCc3ccccc32)C1c1ccccc1 (stereo not given)	1	0	-51	96*	3
Cc1ccc(Cl)c(NC(=S)N(CCCN2CCOCC2)Cc2ccco2)c1	11	6	-2	-9	36*
COc1cc(-c2[nH]ncc2CN2CCN(Cc3cccs3)CC2)cc(OC)c1OC	-2	0	1	8	4
Cc1ccc(-c2c[n+](CC(=O)N3c4ccccc4Sc4ccccc43)c3n2CCC3)cc1	1	1	-12	-14	7
O=C(CSCc1ccc([N+](=O)[O-])cc1)N/N=C/c1cccnc1	-3	4	-15	-17	2
CC1(C)CC(=O)c2sc(NC(=O)CN3CCCCC3)nc2C1	0	0	26	54*	2
NC(=O)c1sc2nc3c(c(-c4cccs4)c2c1N)CCCC3	-1	-10	-2	46*	0
CCCN(CCC)C1=CC(=[N+]2CCCC2)CC(C)(C)C1	88*	20	-9	-2	72*
CCOC(=O)Cc1ccc(NC(=O)c2ccc([N+](=O)[O-])cc2)cc1	-2	4	-18	-3	33*
Cc1ccccc1-n1nc2c(c1NC(=O)c1ccc3c(c1)OCO3)CS(=O)(=O)C2	nt	-10	-6	nt	nt
SMILES	Ba/F3 V617F tox	IEC-6 tox	KLF5 inhibitor	APP transl inh	BaF3 tox
CC#CC[N+](C)(C)CCCCCCCCCCCC	101*	24*	24	-13	81*
CC(=O)Nc1ccc(S(=O)(=O)NCc2nc(-c3ccccc3C)no2)cc1	nt	2	8	nt	nt
C/C(=N\NC(=O)c1c([N+](=O)[O-])c(C)nn1C)c1ccc(NC(=O)c2ccc(C)o2)cc1	nt	-3	-53	nt	nt
Cc1c(Cl)cccc1NC(=S)NC1CCCC1	nt	-3	-22	nt	nt
CC1(C)Cc2c(cnn2-c2ccccc2)C(NC(=O)CCN2CCCC2=O)C1 (stereo not given)	nt	-6	-1	nt	nt
CCC(CNc1cc(OC)cc2cccnc12)NC1CCCCC1 (stereo not given)	43*	2	-15	nt	27*
Cc1ccc2cccc(OCC(=O)N3CC(C)CC(C)C3)c2n1 (stereo not given)	1	1	-23	15	5
Cc1ccc(F)c(CNC(=O)C2CCC(=O)N(CCCN3CCCC3=O)C2)c1F (stereo not given)	nt	-2	-16	nt	nt
Cc1ccc(C)c(NC(=S)NCc2ccc3[nH]c4c(c3c2)CCCC4)c1	1	0	-2	47*	8
N/C(=N\OC(=O)c1ccc([N+](=O)[O-])cc1Cl)c1ccccn1	nt	1	65*	nt	nt
O=C1c2cccc3c([N+](=O)[O-])ccc(c23)C(=O)N1c1ccc(Cl)cn1	-2	0	16	78*	-1
Cc1cc(NC(=O)c2c(Br)c(C)nn2C)no1	1	0	19	-15	5
CCc1nnc(NC(=O)CSc2nc3ccccc3o2)s1	-1	2	-23	47*	3
CCc1ccc(CC2S/C(=C(\C#N)C(C)=O)NC2=O)cc1 (stereo not given)	-4	70*	-6	6	0
Cc1c(Cl)sn(-c2ccc(Cl)cc2)c1=O	3	-2	-8	92*	-5
O=C(COC(=O)c1ccco1)NCc1ccc(F)cc1	0	0	-15	-7	2
COc1ccc(NS(=O)(=O)c2cc(NC(=O)CC3CCCC3)ccc2N2CCOCC2)cc1	7	-4	-15	14	32*
COc1ccc(C)cc1NS(=O)(=O)c1ccc(NC(=O)CN(c2cc([N+](=O)[O-])ccc2C)S(C)(=O)=O)cc1	6	7	7	59*	9
O=C(CCc1ccc(S(=O)(=O)NCCc2ccccc2)cc1)Nc1ccc2c(c1)OCCO2	0	0	-12	75*	5
CCc1nc(CN2CCCC(C(=O)c3ccc4c5c(cccc35)CC4)C2)c(C)[nH]1 (stereo not given)	3	10	-13	-4	82*
CSC1=NSC2=NC(=O)/C(=C\c3ccc(OC(=O)c4ccco4)cc3)C(=N)N12	nt	2	-89	nt	nt
COc1cc(NC(=O)CN2C(=O)COc3ccc(S(=O)(=O)N4CCCC4)cc32)cc(OC)c1	nt	-1	-17	nt	nt
Cc1c(C(=O)C(=O)N2c3ccc(F)cc3CCC2C)c2ccccc2n1C (stereo not given)	-2	6	7	83*	7
COc1ccc(C(=O)/C=C/C(=O)N(CC(=O)NC2CCCCC2)CC2CCCO2)c(O)c1 (stereo not given)	3	11	-2	71*	4
CC(C)(O)C#Cc1ccc([C@@H]2C[C@H]3CN(c4ccccc4)C(=O)[C@]34CCCN24)s1	2	4	-2	82*	5
COC(=O)c1ccc2nc(C)cc(Nc3ccc(N(C)C)cc3)c2c1	4	2	17	0	6
O=C1C2CCCN2C(=S)N1c1ccc(Cl)cc1 (stereo not given)	nt	-6	-35	nt	nt
CC[n+]1c(/C=C2\C=C(C)CC(C)C2)sc2ccccc21 (stereo not given)	63*	-1	-19	5	63*
CCCCOc1ccc(OC(=O)c2cccnc2)cc1	0	-1	-27	-2	0
